Source: PubChem (National Center for Advancing Translational Sciences (NCATS))
Nrf2 inh – Nrf2 pathway inhibition | A549 ARE-Fluc reporter, luciferase luminescence, 18-24 h | Potency, µM (highest dose often 46 µM), for the others: at the highest dose activity change, negative = inhibition, most hits filed as inhibitors | 2.1% of 360,000 active | AID 504444; further: on the % scale 0 is the no-effect control and ±100 the full control effect; nearly all actives have a fitted effect of over 60% in size
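Nrf2 activity is the BugLite luminescence, read 15 min after reagent at room temperature, following CellTiter-Fluor cytotoxicity readout (30 min, 37C). Compound titrations were applied for 18-24 h to 5000 A549 ARE_Fluc cells/well in 5% FBS OPTI-MEM.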
Nrf2 activator – Nrf2 pathway activation; AREc32 ARE-luciferase reporter (MCF7-derived line), luminescence, 24 h; Potency, µM (titrated, usually from 46.1 µM), inactives show at the highest dose activation, most hits filed as activators; 0.31% of 410,000 active; AID 624171; further: % of control where 0% means no effect; nearly all actives have a fitted effect of over 65% in size
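AREc32_Fluc, 1000 cells/well, OPTI-MEM + 5% FBS, o/n 37 deg C 5% CO2; 23 nL cpd by pin tool, 24 hr; Steady-Glo 30 min RT, luminescence.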
A549 tox – A549 cytotoxicity, counter-screen for Nrf2 inhibitors; A549 ARE-Fluc cells, CellTiter-Fluor viability, 18-24 h; Potency, µM (titrated, usually from 46 µM), inactives show at the top dose activity change, negative = cytotoxicity, hits mostly inhibitors; 0.16% of 390,000 active; further: on the % scale 0 is the no-effect control and ±100 the full control effect
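A549 ARE_Fluc cells in 5% FBS OPTI-MEM were exposed to compounds in concentration-response for 18-24 h at 37 deg C. Viability was read by CellTiter-Fluor fluorescence (Ex 405/Em 525) after 30 min, before the luciferase read.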
rTrxR1 inhibitor – inhibitors of rat thioredoxin reductase 1; AID 588453; O89049; Potency, µM (titrated, usually from 114 µM), without a hit: top-dose activity change, negative = inhibition, usual class: inhibitors; 1% of 390,000 active; recombinant rTrxR1, NADPH fluorescence consumption, selenite substrate; further: on the % scale 0 is the no-effect control and ±100 the full control effect; nearly all actives have a fitted effect of over 65% in size
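Rat TrxR1 (90 nM in the dispensed reagent) was pre-reduced with 400 uM NADPH for 5 min at room temperature, then incubated with compound for 15 min. After 400 uM selenite was added, NADPH fluorescence (Ex 340/Em 450 nm) was followed for 8 min.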
GALK inhibitor – blocks human galactokinase activity; P51570; Purified GALK, Kinase-Glo residual ATP luminescence; Potency, µM (top dose mostly 57.5 µM), inactives show top-dose activity change, negative = inhibition, usual class: inhibitors; 0.007% of 270,000 active; AID 1868; further: on the % scale 0 is the no-effect control and ±100 the full control effect
Target sequence (P51570 whole entry, looked up): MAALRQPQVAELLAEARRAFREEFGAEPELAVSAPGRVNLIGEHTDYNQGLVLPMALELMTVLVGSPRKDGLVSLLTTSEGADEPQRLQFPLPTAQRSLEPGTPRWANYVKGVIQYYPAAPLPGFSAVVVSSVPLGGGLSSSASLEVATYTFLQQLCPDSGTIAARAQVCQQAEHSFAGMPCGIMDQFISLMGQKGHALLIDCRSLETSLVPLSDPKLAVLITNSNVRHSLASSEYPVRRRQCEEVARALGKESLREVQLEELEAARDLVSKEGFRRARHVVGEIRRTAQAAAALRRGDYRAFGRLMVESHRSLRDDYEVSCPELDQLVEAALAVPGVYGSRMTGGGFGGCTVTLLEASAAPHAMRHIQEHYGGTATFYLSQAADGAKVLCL
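ATP-depletion format; final 35 uM ATP, 100 uM D-galactose, 5 nM enzyme; pH 8.0 HEPES/Mg2+ buffer; 60 min RT; luminescence read 10 min after detection reagent.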
TrxR1 substrate – is turned over as a substrate by rat TrxR1. O89049. purified TrxR1 substrate turnover, NADPH consumption readout. Potency, µM (top dose mostly 114 µM), for the others: top-dose activity change, negative = substrate turnover. 0.01% of 390,000 active. AID 588456; further: on the % scale 0 is the no-effect control and ±100 the full control effect; nearly all actives have a fitted effect of over 50% in size
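Rat TrxR1, dispensed at 90 nM, was prereduced with 400 uM NADPH (final) for 5 min at ~22 deg C, then incubated with compound 15 min before 400 uM selenite. A first-read NADPH fluorescence drop versus no-compound background flagged substrates.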
* hit, by the source's call; ? = inconclusive; · = not tested or not shown; [ ] = remark or other dose. In the library only some 3% were active in any assay of this set; here they are far more common. The call rests on the fitted dose curve; in most records, active means well fitted curve in the direction sought with a large enough effect; inconclusive means small, poorly fitted or top-dose-only effect, or another doubt; inactive means no such curve, though single readings can be large; an effect the other way counts as inactive or inconclusive. Potency means the concentration at half of the fitted maximal effect.

SMILES | Nrf2 inh | Nrf2 activator | A549 tox | rTrxR1 inhibitor | GALK inhibitor | TrxR1 substrate
CCOc1ccc(S(=O)(=O)c2cc3cccc(OCC)c3oc2=O)cc1 | 5% | 4.5µM* | -4% | 36% | · | 4%
CN(C)c1ccc(C(=S)N2CCN(c3ccc([N+](=O)[O-])cc3)CC2)cc1 | ? | 0% | -4% | -1% | 0% | -11%
COc1cccc(NC(=O)C(=O)NCCc2csc3nc(-c4ccccc4C)nn23)c1 | · | 5% | 0% | -2%[57.1 µM] | · | -3%[57.1 µM]
O=C(c1ccncc1)N1CCCC(N2CCN(c3cccc(C(F)(F)F)c3)CC2)C1 (configuration not stated) | ? | 0% | 4% | 7% | -7% | 1%
Cc1ccc(Cl)cc1N1CCN(C(=O)c2cnn(C(C)(C)C)c2C2CCN(C(=O)OC(C)(C)C)CC2)CC1 | ? | 0% | -9% | 14% | · | -6%
CCCCS(=O)(=O)/C=C\C=C/S(=O)(=O)CCCC | · | -3% | ? | 3.5µM* | 1% | 9%[57.1 µM]
Cc1ccc(S(=O)(=O)c2nc(S(C)(=O)=O)sc2N2CCC(C(N)=O)CC2)cc1 | -3% | 25% | -5% | -4% | -3% | -4%
NC(=N\N=Cc1ccco1)/C(N)=N/N=Cc1ccco1 | ? | 8% | -14% | 79µM* | · | ?
CCCC(=O)N(CCc1ccc(OC)cc1)Cc1nc2ccccc2c(=O)[nH]1 | 23µM* | -1% | -8% | 21% | 3% | 10%
COc1ccc(-n2cc(-c3ccc4c(c3)OCO4)n(CC(=O)Nc3cccc(C)c3C)c2=O)c(OC)c1 | 13µM* | -1% | ? | 9% | · | -1%
Cc1cccc(C)c1NC(=O)COC(=O)C1Cc2ccccc2CN1C(=O)c1ccccc1 (configuration not stated) | 17% | -1% | -1% | -7% | 0% | -6%
Cc1ccc(C)c(N2CCN(C(=O)c3ccc(CS(=O)Cc4cccc(Cl)c4)o3)CC2)c1 (configuration not stated) | 18µM* | 0% | -8% | 7% | 5% | 0%
COC(=O)c1cccnc1-n1c(=O)c2cccnc2n(CC(=O)Nc2cccc(C(F)(F)F)c2)c1=O | -11%[9.27 µM] | 1% | 1% | 7% | · | -9%
COc1cc(OC)c(NS(=O)(=O)c2cccc(C(=O)OCC(=O)NCC3CCCO3)c2)cc1Cl (configuration not stated) | 12% | 0% | 0% | 11% | 7% | -5%
CN(C)CCN(Cc1ccccc1)S(=O)(=O)c1ccc(-c2ccc(=O)[nH]n2)s1 | -7% | 0% | 3% | 40µM* | -1% | 11%
Fc1cccc(Cl)c1CNc1ccc(N2CCCC2)cc1 | -25% | 6% | -18% | 4µM* | 0% | 3%[57.1 µM]
O=C(Nc1nc(-c2ccc(Cl)s2)cs1)c1ccncc1 | ? | 18% | -1% | 10% | 0% | 6%
CC(C)Cn1c(-c2ccc(S(=O)(=O)N3CCCC3)cc2)csc1=Nc1ccccc1 | 16µM* | 1% | 4% | 13%[11.4 µM] | · | -7%
CSc1ccc(-c2nc3cnccn3c2Nc2ccc3c(c2)OCO3)cc1 | -27% | 5% | 12% | 11%[57.1 µM] | 0% | -8%
COc1cc2c(NC3CCN(C)CC3)nc(N3CCCN(C)CC3)nc2cc1OCCCCN(C)C | · | · | · | ? | · | 60%
Cc1ccc(NC(=O)Cn2nnc3sc4c(c3c2=O)CCCC4)c(C)c1 | 9% | -1% | -11% | 21% | · | -4%
S=C(NCCCc1cnc[nH]1)NCCCN(Cc1ccc(Cl)cc1)c1ccc(-c2ccccc2)cn1 | 0% | · | -20% | 89µM* | · | -3%
O=C(NC1CCCC1)c1ccc2nc(-c3ccco3)c(-c3ccco3)nc2c1 | 5% | 20% | -5% | 3.2µM* | -3% | 9%[57.1 µM]
COc1ccc(-c2ccc(C(C)=O)cc2)cc1[C@H]1[C@@H]2C=CCC[C@@]2(C)C(=O)N1Cc1ccccc1 | 21µM* | 3% | -14% | 2% | 5% | 12%
COc1cnc(-c2ccccn2)nc1NC(C)C | 15µM* | 3% | ? | -5%[57.1 µM] | 1% | -3%[57.1 µM]
SMILES | Nrf2 inh | Nrf2 activator | A549 tox | rTrxR1 inhibitor | GALK inhibitor | TrxR1 substrate
CC(C)Oc1ccc(C(=O)CCN2CCCCC2)cc1 | -31% | ? | 14% | ? | -2% | 4%
COCCn1c(CCC(=O)O)ccc1-c1cccs1 | -20% | 3% | 17% | ? | -1% | 20%
O=C(COc1cccnc1[N+](=O)[O-])Nc1cccc2ccccc12 | -11% | 5.6µM* | -4% | -6% | · | -11%
Cc1c(Br)cc(C(=O)NCc2ccco2)c(C)c1C | -4% | ? | 2% | -48% | -4% | 6%[57.1 µM]
O=C(O)CCNc1cc(N2CCN(C(=O)c3ccco3)CC2)c2noc3c2c1C(=O)c1ccccc1-3 | ? | 4% | 18µM* | 35µM* | 2% | -8%
Cc1ccc(/C=C/C(=O)Nc2cccc3ncccc23)o1 | -6% | 25% | 9% | 10µM* | 1% | -4%
CCc1nn2c(=O)cc(COC(=O)c3ccco3)nc2s1 | ? | 1% | 6% | -3%[57.1 µM] | · | -9%[57.1 µM]
Cn1c(=S)oc2ccccc21 | -7% | 0% | -3% | 27%[57.1 µM] | · | 4%
CCOc1ccc(C(=O)Nc2cccc(NC(=O)c3ccco3)c2)cc1Cl | ? | 4% | -12% | 22% | · | 15%
Cc1nc2scc(-c3ccccc3)c2c(=O)n1N | -10% | 1% | -2% | -2% | 0% | -8%
O=C(c1cc(COc2cccc(C(F)(F)F)c2)on1)N1CCC(c2ccncc2)CC1 | 13µM* | 2% | -12% | -7% | -4% | -5%
COc1ccc2oc3cc(Cl)ccc3c(=O)c2c1 | · | 7.9µM* | · | · | · | ·
COC(=O)c1ccc(NC(=O)CC2C(=O)N(c3cccc(OC)c3)C(=O)N2C(C)C)cc1 (configuration not stated) | 22% | 8% | -4% | 7% | · | 4%
O=C(O)c1ccccc1Nc1cc(Cl)c2nonc2c1[N+](=O)[O-] | 5% | 3% | ? | 1.6µM* | 2% | -14%
NS(=O)(=O)c1ccc2c(c1)C(=NO)c1cc(S(N)(=O)=O)ccc1-2 | 5% | -1% | 0% | 15% | -2% | 5%
COC(=O)c1ccc([C@H]2Nc3ccc(S(=O)(=O)Nc4ccc(C)cc4)cc3[C@H]3C=CC[C@H]32)cc1 | -1% | 0% | 0% | 50µM* | · | 3%
COc1ccc(C(=O)CCS(=O)(=O)c2ccc(C)cc2)cc1OC | -3% | -3% | -5% | 2.2µM* | -2% | 7%
O=S(=O)(N1CCN(c2nc(-c3cccs3)nc3ccccc23)CC1)C(F)(F)F | -5% | · | 12% | 20% | · | -2%
COc1ccc(-c2nc3n(n2)C(c2ccccc2OC)C(C(=O)Nc2cccnc2)=C(C)N3)cc1 (configuration not stated) | -8% | -1% | -1% | -9% | · | -2%
